Values joined by “and” are separate entries in the source; they are usually repeats but may differ in a detail not shown here. Equal entries are not always repeated. Results filed as inconclusive are left out. Active and inactive are the calls of the source. Calls follow the shape of the dose curve; as a rule, active = well fitted inhibition curve with a large enough effect; inconclusive = small, poorly fitted or top-dose-only effect; inactive = flat fitted curve, though single readings scatter. Where a SMILES comes first, the peptide text is derived from it. Bridges are numbered along the chain shown (N, C = ends). [ ]: non-standard residue; d: D form. The star is where a group is joined. X1 = CC[C@@H](C)[C@@H](N)C1=N[C@H](C(=O)*)CS1; d(aIle) = CC[C@H](C)[C@@H](N)C(=O)O; dOrn = NCCC[C@@H](N)C(=O)O
% is scaled to controls: 0 for no effect and ±100 for the full control effect; potency is read from the fitted curve at half-maximal effect.

The subject of the experiment is KB-3-1. Briefly: Cytotoxic Profiling of Annotated Libraries Using Quantitative High-Throughput Screening (AID 1296008). Also: nearly all actives have a fitted effect of over 60% in size. The settings on record: Five cell lines viability, CellTiter-Glo ATP luminescence, 48-72 h; max response: stronger effect = lower value. The method, boiled down:
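Compounds were pin-transferred onto cells and incubated 48 or 72 hr at 37 degree Celsius, 95% humidity. CellTiter-Glo was added, plates sat 10 min at room temperature, then ATP-coupled luminescence was imaged as the viability read-out.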
With `O=c1n(CC2CO2)c(=O)n(CC2CO2)c(=O)n1CC1CO1` (configuration not stated), the max response is 23% (inactive).

As to `CCCCCCCCCCCCCCCCCC(=O)OCC(C)O` (configuration not stated), the max response was -14.3% (inactive).

Take `CCC(C(=O)NC(N)=O)c1ccccc1` (configuration not stated): the max response was 4% (inactive).

Regarding `CO/N=C(\C(=O)N[C@@H]1C(=O)N2C(C(=O)[O-])=C(C[n+]3ccc(N)n3CCO)CS[C@H]12)c1csc(N)n1`, the max response is 5.24% (inactive).

With `CN1C(C(=O)Nc2ccccn2)C(=O)c2sc(Cl)cc2S1(=O)=O` (configuration not stated), the max response was 5.88% (inactive).

On to `CC1CC(O)CC(C)(C)C1` (configuration not stated), for which the max response was 4.01% (inactive).

Turning to `CC12CCC(C[N+](C)(CCC[N+](C)(C)C)C1)C2(C)C` (configuration not stated), the max response was -0.0096% (inactive).

Take `CC[C@H]1OC(=O)C[C@@H](O)[C@H](C)[C@@H](O[C@@H]2O[C@H](C)[C@@H](O[C@H]3C[C@@](C)(O)[C@@H](O)[C@H](C)O3)[C@H](N(C)C)[C@H]2O)[C@@H](CC=O)C[C@@H](C)C(=O)/C=C/C(C)=C/[C@@H]1CO[C@@H]1O[C@H](C)[C@@H](O)[C@@H](OC)[C@H]1OC`: the max response is 31.7% (inactive) and -4.31% (inactive).

For the compound `O.O.O.O.O.O.O.O=S(=O)([O-])[O-].[Co+2]`, the max response is -0.614% (inactive).

For `NC(=O)C1c2ccccc2CCc2ccccc21`, the max response was 5.54% (inactive).

For `CC[C@H]1OC(=O)[C@H](C)[C@@H](O[C@H]2C[C@@](C)(OC)[C@@H](O)[C@H](C)O2)[C@H](C)[C@@H](O[C@@H]2O[C@H](C)C[C@H](N(C)C)[C@H]2O)[C@](C)(O)C[C@@H](C)CN(C)[C@H](C)[C@@H](O)[C@]1(C)O`, the max response was -8.69% (inactive).

With `C[C@@H](O)[C@H]1C(=O)N2C(C(=O)[O-])=C(SC3Cn4cnc[n+]4C3)[C@H](C)[C@H]12` (some centres not stated), the max response was 1.34% (inactive).

In the case of `C[C@H](N)C(=O)N[C@@H](C)P(=O)(O)O`, the max response is -6.78% (inactive).

As for `CCc1ccc(S(=O)(=O)O)cc1`, the max response is 6.98% (inactive).

With `CC[C@@H](C)[C@@H](N)C1=N[C@H](C(=O)N[C@@H](CC(C)C)C(=O)N[C@@H](CCC(=O)O)C(=O)N[C@@H](C(=O)N[C@@H]2CCCCNC(=O)[C@@H](CC(N)=O)NC(=O)[C@@H](CC(=O)O)NC(=O)[C@@H](Cc3cnc[nH]3)NC(=O)[C@@H](Cc3ccccc3)NC(=O)[C@@H]([C@H](C)CC)NC(=O)[C@@H](CCCN)NC2=O)[C@@H](C)CC)CS1` (X1-LE[d(aIle)][dK][dOrn][dI][dF][dH][dD][dN]; lactam 4-C), the max response was 3.54% (inactive) and -18.2% (inactive).

For the compound `CC(CNC(=O)c1cccnc1)NC(=O)c1cccnc1` (configuration not stated), the max response was -1.27% (inactive).

With `CCCCCCCCCCCCCC(=O)OCC(COP(=O)([O-])OCC[N+](C)(C)C)OC(=O)CCCCCCCCCCCCC` (configuration not stated), the max response is 15.8% (inactive).

As to `CCc1ncnc2cc(OC)c(OC)cc12`, the max response is -4.18% (inactive).

Turning to `CN[C@@H]1[C@@H](O[C@H]2O[C@H](CO)[C@@H](N)[C@H](O)[C@H]2O)O[C@H]2C[C@@H](N)[C@@H](O[C@H]3[C@H](O)[C@@H](O)[C@H](N)C[C@@H]3N)O[C@@H]2[C@@H]1O`, the max response was 9.56% (inactive).

For the compound `CN(C)c1ccc(C(=C2C=CC(=[N+](C)C)C=C2)c2c(O)c(S(=O)(=O)[O-])cc3cc(S(=O)(=O)O)ccc23)cc1`, the Potency was 14.6 µM (active).

As for `CC[C@H](C)[C@@H]1NC(=O)[C@H](Cc2ccc(O)cc2)NC(=O)[C@@H](N)CSSC[C@@H](C(=O)N2CCC[C@H]2C(=O)N[C@@H](CC(C)C)C(=O)NCC(N)=O)NC(=O)[C@H](CC(N)=O)NC(=O)[C@H](CCC(N)=O)NC1=O`, the max response was 3.76% (inactive).

For `O=C(O[C@H]1CN2CCC1CC2)N1CCc2ccccc2[C@@H]1c1ccccc1`, the max response was 8.58% (inactive).

Consider `CC(=O)Nc1ccc(OC(=O)c2ccccc2O)cc1`, for which the max response was -18% (inactive).

Turning to `CC[C@@]1([C@@H]2O[C@@H]([C@H]3O[C@@](O)(CO)[C@H](C)C[C@@H]3C)C[C@@H]2C)CC[C@H]([C@]2(C)CC[C@]3(C[C@H](O)[C@@H](C)[C@@H]([C@@H](C)[C@@H](OC)[C@H](C)C(=O)O)O3)O2)O1` (stereo in doubt), the max response is -18.2% (inactive).

In the case of `C[C@]12CCC(=O)C[C@@H]1CC[C@@H]1[C@@H]2CC[C@]2(C)C=CC[C@@H]12`, the max response was -14.2% (inactive).

Regarding `FC(F)OC(Cl)C(F)(F)F` (configuration not stated), the max response was 0.674% (inactive).

Take `OC[C@H]1O[C@@H]2O[C@H]3[C@H](O)[C@@H](O)[C@@H](O[C@H]4[C@H](O)[C@@H](O)[C@@H](O[C@H]5[C@H](O)[C@@H](O)[C@@H](O[C@H]6[C@H](O)[C@@H](O)[C@@H](O[C@H]7[C@H](O)[C@@H](O)[C@@H](O[C@H]1[C@H](O)[C@H]2O)O[C@@H]7CO)O[C@@H]6CO)O[C@@H]5CO)O[C@@H]4CO)O[C@@H]3CO`: the max response was 3.87% (inactive).

Source of the values: PubChem BioAssay (NCATS).
